Test systems include HCT-15 colon; HT29 colon; SNB-19 CNS; U251 CNS; PC-3 prostate; SK-MEL-5 melanoma; UACC-62 melanoma; LOX IMVI melanoma; SK-MEL-28 melanoma; SK-MEL-2 melanoma; EKVX NSCLC; SN12C renal; UO-31 renal; TK-10 renal; ACHN renal; CAKI-1 renal; A498 renal; CCRF-CEM leukemia; MOLT-4 leukemia.
Assay in all cases: NCI-60 one-dose screen, 48 h (100 = growth as untreated, 0 = no growth, -100 = all killed)
Details in all cases: 10 µM unless noted

Compounds without any hit were thinned out: in the full panel of roughly 83,000, 20% have a hit.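 Plates (96-well) were seeded with cells, treated with compound at one concentration, and incubated for 48 hours before percent growth was determined.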 A number with no mark means an inactive call. Activity calls are given as the source filed them. How the source made its calls: active means growth percent below 10; inactive means the rest.

For `C=C1CC2(OC1=O)C(=O)N(CCCCCCCN1C(=O)C3(CC(=C)C(=O)O3)c3ccccc31)c1ccccc12` (configuration not stated), the growth in the assay with HCT-15 colon is -19.6% (active); in the assay on HT29 colon, -17.4% (active); with SNB-19 CNS it was 67.9%; with U251 CNS, 36.5%; with PC-3 prostate, 45.7%; in the assay on SK-MEL-5 melanoma, 61.3%. Besides, the growth in the assay on UACC-62 melanoma was 34.9%; in the assay with LOX IMVI melanoma it was -82.5% (active); in the assay with SK-MEL-28 melanoma, 9.63% (active); in the assay on SK-MEL-2 melanoma, 61.2%; with EKVX NSCLC, 88.4%; with SN12C renal, -50.9% (active). The growth in the assay on UO-31 renal is -24.6% (active); with TK-10 renal it was 45.2%; with ACHN renal it was 15.8%; in the assay on CAKI-1 renal, 40.3%; with A498 renal, 53.5%; in the assay on CCRF-CEM leukemia it was -14.8% (active). Moreover, the growth with MOLT-4 leukemia was 3.14% (active).

As to `COc1ccc(/C=N\NC(=O)CN2CCN(c3cc4c(cc3F)c(=O)c(C(=O)N/N=C/c3ccc(OC)cc3)cn4C3CC3)CC2)cc1`, the growth with HCT-15 colon is 76.6%; with HT29 colon, 90.2%; with SNB-19 CNS, 86.2%; in the assay with U251 CNS it was 95%; with PC-3 prostate, 71.9%; in the assay on SK-MEL-5 melanoma it was 72.2%. In addition, the growth in the assay with UACC-62 melanoma is 83.3%; in the assay on LOX IMVI melanoma it was 90.1%; with SK-MEL-28 melanoma, 93.9%; in the assay on SK-MEL-2 melanoma, 103%; in the assay on EKVX NSCLC, 71.7%; in the assay on SN12C renal it was 79%. The growth was 57.6% in the assay with UO-31 renal; 100% in the assay with TK-10 renal; 89.7% in the assay on ACHN renal; 95.1% in the assay on CAKI-1 renal; 73.6% in the assay on A498 renal; 81.5% with CCRF-CEM leukemia. Further, in the assay with MOLT-4 leukemia, the growth was 60%.

Regarding `CCC(=O)Oc1ccc(/C(=C(\C)c2ccccc2)c2ccc(OCCN(CC)CC)cc2)cc1`, the growth in the assay with HCT-15 colon was 54.3%; in the assay on HT29 colon, 7.83% (active); in the assay with SNB-19 CNS, 87.8%; in the assay on U251 CNS, 71.6%; with PC-3 prostate, 66.7%; in the assay with SK-MEL-5 melanoma, 74.8%. For the same compound, the growth in the assay on UACC-62 melanoma was 93.4%; in the assay on LOX IMVI melanoma, 87.8%; with SK-MEL-28 melanoma it was 80.3%; in the assay on SK-MEL-2 melanoma, 108%; in the assay on EKVX NSCLC, 103%; with SN12C renal it was 84.5%. The growth in the assay with UO-31 renal was 63.3%; with TK-10 renal, 87.4%; with ACHN renal, 94.8%; in the assay with CAKI-1 renal it was 100%; with A498 renal, 99.9%; with CCRF-CEM leukemia, 77.8%. Besides, in the assay with MOLT-4 leukemia, the growth is 66.4%.

As for `COc1ccccc1/C=C(/C(=O)c1ccccc1)c1ccccc1`, the growth with HCT-15 colon was 93.4%; with HT29 colon, 110%; in the assay with SNB-19 CNS, 90.8%; in the assay with U251 CNS, 96.4%; with PC-3 prostate, 92.2%; in the assay on SK-MEL-5 melanoma, 99.1%. The growth was 82.4% in the assay on UACC-62 melanoma; 87.8% with LOX IMVI melanoma; 108% in the assay on SK-MEL-28 melanoma; 94.5% with SK-MEL-2 melanoma; 109% in the assay on EKVX NSCLC; 102% with SN12C renal. Further, the growth with UO-31 renal was 75.4%; with TK-10 renal, 119%; with ACHN renal, 99.8%; in the assay on CAKI-1 renal, 92.8%; with A498 renal, 111%; with CCRF-CEM leukemia it was 104%. In addition, the growth in the assay on MOLT-4 leukemia was 75.1%.

Consider `CN1CCN(Cc2ccc(NC(=O)c3cncc(C#Cc4c(N)ncc5ccc(C#N)cc45)c3)cc2C(F)(F)F)CC1`, for which the growth in the assay on HCT-15 colon was -81.8% (active); in the assay with HT29 colon, -75.7% (active); in the assay on SNB-19 CNS, -79.1% (active); in the assay on U251 CNS it was -69.4% (active); in the assay with PC-3 prostate, -52.1% (active); in the assay on SK-MEL-5 melanoma, -35.5% (active). The growth is -68.5% (active) with UACC-62 melanoma; -79.8% (active) in the assay with LOX IMVI melanoma; -78.7% (active) in the assay on SK-MEL-28 melanoma; 57.4% with SK-MEL-2 melanoma; -55.3% (active) in the assay with EKVX NSCLC; 6.26% (active) in the assay with SN12C renal. The growth was -88.5% (active) in the assay with UO-31 renal; 18.3% with TK-10 renal; -92.8% (active) in the assay with ACHN renal; 58.3% in the assay on CAKI-1 renal; 43.3% with A498 renal; -14.2% (active) in the assay on CCRF-CEM leukemia. Moreover, the growth in the assay with MOLT-4 leukemia is -21.3% (active).

Regarding `C=C1CC2(OC1=O)C(=O)Nc1ccccc12` (configuration not stated), the growth in the assay on HCT-15 colon was 23%; with HT29 colon, 42.7%; with SNB-19 CNS, 88.3%; in the assay with U251 CNS, 91.2%; in the assay with PC-3 prostate it was 73.6%; in the assay with SK-MEL-5 melanoma it was 81.2%. Besides, the growth in the assay on UACC-62 melanoma was 72.9%; with LOX IMVI melanoma it was 35.3%; in the assay on SK-MEL-28 melanoma, 63.8%; with SK-MEL-2 melanoma, 92.5%; in the assay on EKVX NSCLC, 74.4%; with SN12C renal, 40.5%. For the same compound, the growth with UO-31 renal is 19.7%; in the assay on TK-10 renal, 22.3%; in the assay with ACHN renal it was 7.77% (active); in the assay on CAKI-1 renal, 31.5%; in the assay on A498 renal, 72.8%; in the assay on CCRF-CEM leukemia, 0.987% (active). For the same compound, in the assay with MOLT-4 leukemia, the growth was 18.7%.

For the compound `C/C(Cc1ccc(Cl)cc1)=C(\c1ccc(OCCN2CCCCCC2)cc1)c1ccc(OC(=O)Cc2ccccc2)cc1`, the growth in the assay on HCT-15 colon was 32.6%; in the assay with HT29 colon it was 9.8% (active); in the assay on SNB-19 CNS it was 74.4%; in the assay with U251 CNS, 42.5%; in the assay with PC-3 prostate, 54.2%; in the assay on SK-MEL-5 melanoma it was 84.1%. For the same compound, the growth is 75.1% with UACC-62 melanoma; 78.3% with LOX IMVI melanoma; 71.3% with SK-MEL-28 melanoma; 90.6% with SK-MEL-2 melanoma; 90.2% with EKVX NSCLC; 68.7% in the assay with SN12C renal. The growth in the assay with UO-31 renal was 44.6%; in the assay on TK-10 renal it was 86.7%; in the assay on ACHN renal, 85.2%; with CAKI-1 renal, 79.4%; in the assay with A498 renal, 92.5%; in the assay with CCRF-CEM leukemia it was 57.2%. Also, the growth in the assay on MOLT-4 leukemia was 24.4%.

For `COc1ccc(C/C(C)=C(\c2ccc(Cl)cc2)c2ccc(OCCN3CCCCCC3)cc2)cc1`, the growth is 43.1% in the assay on HCT-15 colon; 15.7% in the assay with HT29 colon; 84.6% with SNB-19 CNS; 64.5% in the assay with U251 CNS; 69.2% in the assay with PC-3 prostate; 80% in the assay with SK-MEL-5 melanoma. In addition, the growth with UACC-62 melanoma was 93.2%; in the assay with LOX IMVI melanoma, 90%; in the assay on SK-MEL-28 melanoma, 91%; with SK-MEL-2 melanoma, 90.5%; in the assay on EKVX NSCLC, 91.7%; in the assay on SN12C renal, 78.3%. Also, the growth in the assay on UO-31 renal was 67.9%; in the assay on TK-10 renal, 90.3%; in the assay with ACHN renal, 86.4%; in the assay on CAKI-1 renal, 84.1%; in the assay with A498 renal, 92.1%; in the assay on CCRF-CEM leukemia it was 61.6%. In the assay with MOLT-4 leukemia, the growth was 58.7%.

The record behind these values is PubChem BioAssay (NCI).
